According to article PMC4336329 (PLoS ONE, 2015):
Hit rate of the full screen: of about 310,000 compounds, about 14,000 (4.5%) showed an effect of 50% or more. The effect is printed as a negative number. Only a selection was taken, and strong results are over-represented in it overall.

Target: human ether-à-go-go-related gene (hERG) potassium channel (human, UniProt Q12809)
Test: primary screen, population patch clamp on CHO cells stably expressing hERG; higher = less effect of the substance
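Note: peak tail current of the secondary pulse compared with the same well before compound.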

Chain of human ether-à-go-go-related gene (hERG) potassium channel (Q12809 whole entry, looked up): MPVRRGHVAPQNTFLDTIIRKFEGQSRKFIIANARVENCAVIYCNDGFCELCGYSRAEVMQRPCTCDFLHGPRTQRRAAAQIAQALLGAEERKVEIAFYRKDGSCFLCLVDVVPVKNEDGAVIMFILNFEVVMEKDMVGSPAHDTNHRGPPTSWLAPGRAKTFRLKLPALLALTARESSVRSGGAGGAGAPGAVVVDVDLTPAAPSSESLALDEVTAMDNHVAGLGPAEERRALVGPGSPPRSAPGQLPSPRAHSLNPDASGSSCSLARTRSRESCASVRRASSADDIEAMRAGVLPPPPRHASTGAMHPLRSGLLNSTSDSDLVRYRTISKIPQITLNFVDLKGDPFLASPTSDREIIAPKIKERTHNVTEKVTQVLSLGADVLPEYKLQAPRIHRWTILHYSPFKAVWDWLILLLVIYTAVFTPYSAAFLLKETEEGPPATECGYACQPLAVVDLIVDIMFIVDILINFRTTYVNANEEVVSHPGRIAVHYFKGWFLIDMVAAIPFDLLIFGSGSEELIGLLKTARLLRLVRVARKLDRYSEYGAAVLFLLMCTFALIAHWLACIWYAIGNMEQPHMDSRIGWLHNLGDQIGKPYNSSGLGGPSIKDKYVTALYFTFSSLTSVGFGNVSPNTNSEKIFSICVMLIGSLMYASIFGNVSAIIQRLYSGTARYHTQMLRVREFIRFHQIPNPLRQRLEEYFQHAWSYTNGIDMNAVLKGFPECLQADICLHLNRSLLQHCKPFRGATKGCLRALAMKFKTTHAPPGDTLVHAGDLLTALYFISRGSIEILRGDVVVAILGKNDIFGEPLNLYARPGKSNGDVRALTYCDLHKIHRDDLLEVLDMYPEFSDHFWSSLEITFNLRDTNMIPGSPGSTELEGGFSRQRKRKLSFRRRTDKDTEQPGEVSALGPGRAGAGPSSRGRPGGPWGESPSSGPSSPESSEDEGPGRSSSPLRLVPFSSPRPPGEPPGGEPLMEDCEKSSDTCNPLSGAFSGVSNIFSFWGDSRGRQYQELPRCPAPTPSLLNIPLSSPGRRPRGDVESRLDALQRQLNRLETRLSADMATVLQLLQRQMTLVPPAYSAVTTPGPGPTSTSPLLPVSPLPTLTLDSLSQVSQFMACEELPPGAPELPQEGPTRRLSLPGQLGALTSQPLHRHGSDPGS

Row | SMILES | hERG current change (%, negative = inhibition) at 10uM [%]
1 | COc1ccc(Cn2c(=N)c(C(=O)NCC3CCCO3)cc3c(=O)n4ccccc4nc32)cc1 (stereo not drawn) | -82.2
2 | C=C1CCN([C@@H](C)C(=O)NCc2ccc(OC)cc2)S(=O)(=O)c2ccccc21 | -6.66
3 | O=C(Cn1nc(-c2cccc(Cl)c2)ccc1=O)Nc1ccccc1Br | 10.7
4 | CN(C)S(=O)(=O)c1ccc(C(=O)NCC2(N3CCOCC3)CCCCC2)cc1 | -9.69
5 | CC(=O)O[C@@]12CO[C@@H]1C[C@H](OC1OCC(O)C(O)C1O)[C@@]1(C)C(=O)[C@H](O)C3=C(C)[C@@H](OC(=O)[C@H](O)[C@@H](NC(=O)c4ccccc4)c4ccccc4)C[C@@](O)([C@@H](OC(=O)c4ccccc4)C12)C3(C)C (stereo partly drawn) | -7.05
6 | CNC(=O)Nc1cc(C(F)(F)F)cc(C(F)(F)F)c1 | 14.3
7 | Cc1ccc(NC(=S)N(CCN2CCCCC2)Cc2ccco2)cc1Cl | -51.1
8 | CCN1CCN(C(c2cccs2)C(C)NC(=S)NC2CCCCC2)CC1 (stereo not drawn) | -60.8
9 | COc1ccc(CCNC(=O)C2CCN(C(=O)c3ccc(Cl)cc3)CC2)cc1 | -12.8
10 | CCOC(=O)C1CCN(Cc2ccc(C(=O)OC)cc2)CC1 | -14.6
11 | CN1CCN(CC(=O)Nc2c(C(=O)C3CC3)oc3ccccc23)CC1 | -52.4
12 | CCOc1cc(CN2CCN(C(=O)Cc3ccccc3)CC2)ccc1OC.O=C(O)C(=O)O | -37.6
13 | CCn1c(SCC(=O)NNC(=O)c2ccccc2)nnc1-c1ccncc1 | -5.25
14 | CCN(CC)S(=O)(=O)c1ccc(N2CCOCC2)c(NS(=O)(=O)c2ccc(C(C)C)cc2)c1 | -6.87
15 | CCCOC(=O)C[N+](C)(C)CCOC1CC2CCC1(C)C2(C)C.[Br-] (stereo not drawn) | 13
16 | Cc1ccc(/C=N/Nc2cc(C)nc(NCc3ccccc3)n2)cc1 | -6.03
17 | Cc1cc2c(cc1S(=O)(=O)CCC(=O)Nc1cccc(C(F)(F)F)c1)OCC(=O)N2 | -54
18 | CCC(C)(C)n1nnnc1C(c1ccc2ncccc2c1)N1CCCC(C)C1 (stereo not drawn) | -13.6
19 | Cc1sc2nc(C)n(/N=C/c3ccccc3O)c(=O)c2c1C | -7.37
20 | COc1ccc(-c2cn3cc(C(F)(F)F)cc(Cl)c3n2)cc1 | 9.73
21 | CC(C)C(c1nnnn1Cc1ccccc1)N1CCN(Cc2ccc3c(c2)OCO3)CC1 (stereo not drawn) | -52
22 | S=c1[nH]c2ccccc2n1CCOc1ccccc1 | 8.28
23 | CCOC(=O)CC(NS(=O)(=O)Cc1ccccc1)c1ccc(C)cc1 (stereo not drawn) | -5.46

Row | SMILES | hERG current change (%, negative = inhibition) at 10uM [%]
24 | Cc1ccn2c(NCc3ccccc3)c(-c3cccs3)nc2c1 | 12.5
25 | O=C(C1CCN(S(=O)(=O)c2ccc(Cl)cc2)CC1)N1CCCCCCC1 | -16.1
26 | COCc1ccc(CN2CCCC(CO)(Cc3ccccc3C)C2)o1 (stereo not drawn) | 2.18
27 | CCc1cccc2c(C(=S)N3CCCC3)c[nH]c12 | 8.97
28 | O=C(NC1CC1)C1CCN(C2CCN(C(=O)c3ccc(C(F)(F)F)cc3)CC2)CC1 | -56.4
29 | O=C(NN1CCOCC1)c1cn(-c2ccccc2)nc1-c1cccs1 | -1.47
30 | Cc1cccc2sc(N(CCCN(C)C)C(=O)c3sc4ccccc4c3Cl)nc12.Cl | -13.5
31 | N=c1c(S(=O)(=O)c2ccc(Cl)cc2)cc2c(=O)n3ccccc3nc2n1C1CCCC1 | 14
32 | C=CCOc1ccc(Br)cc1CNCCO.Cl | 0.469
33 | COc1ccc(NS(=O)(=O)c2cccc(C(=O)N(C)Cc3ccc(SC)cc3)c2)cc1 | -9.93
34 | CCOc1cc(CNC2CCCC2)cc(Cl)c1OCc1ccccc1.Cl | -10.3
35 | COc1ccc(OCC(O)CNC(C)c2ccccc2)cc1.Cl (stereo not drawn) | 5.12
36 | Cc1cccc(N(CC(=O)NCCSCc2ccccc2)S(C)(=O)=O)c1C | -17.4
37 | CCOC(=O)C1(CCc2ccccc2)CCN(C(=O)CCc2cnn(C)c2)CC1 | -51.2
38 | CCSc1ccc2nnc(-c3cccs3)n2n1 | -34
39 | COc1ccc(CNC(=O)C2(CC3CC(c4ccccc4)=NO3)CCN(C(=O)Cc3ccc(F)cc3)CC2)cc1 (stereo not drawn) | 18.1
40 | CC(NC(=O)C1=CC=CN2CCS(=O)(=O)N=C12)c1ccc(Cl)cc1Cl (stereo not drawn) | -57.9
41 | COc1ccc(OCC(=O)Nc2ccccc2C(=O)N2CCCC2)cc1 | -7.38
42 | O=C1SCCc2c1n(Cc1ccccc1)c1ccccc21 | 2.89
43 | Cc1ccc(-c2noc(CSc3nnc(-c4ccncc4)n3-c3ccc(C)cc3)n2)cc1 | -42.9
44 | O=C(c1cccs1)N(Cc1cc2ccccc2[nH]c1=O)c1ccccc1 | -11.8
45 | COC(=O)c1sc2nc(SCC(=O)N(C)c3ccccc3)n(N)c(=O)c2c1C | 27.4
46 | CCOC(=O)CSc1nc2cc(C(=O)N3CCC(C(N)=O)CC3)ccc2c(=O)n1C1CCCCC1 | -10.7

Row | SMILES | hERG current change (%, negative = inhibition) at 10uM [%]
47 | COc1ccc(CNCCC(c2ccccc2)c2ccc3c(c2)OCO3)cc1.Cl (stereo not drawn) | -75
48 | O=C(N/N=C/c1ccc(Cl)cc1Cl)C(=O)NC1CC1 | 17.4
49 | CCCOc1ccc(CC(CC(=O)O)(C(=O)O)C(=O)O)cc1 | 13.5
50 | NC(=O)NN=C1C2CCCC1C(c1ccccc1)NC2c1ccccc1 (stereo not drawn) | -7.17
51 | O=C(COC(=O)c1ccc([N+](=O)[O-])s1)Nc1ncc(C(F)(F)F)cc1Cl | -63
52 | CCCn1c(C(C)NC(=O)c2ccccc2)n[nH]c1=S (stereo not drawn) | 12.7
53 | COc1ccc(COC(=O)C2CCN(S(=O)(=O)c3ccc(C)cc3)CC2)cc1 | -7.61
54 | NC(=S)Cc1nc2n(n1)Cc1ccccc1-2 | 21.6
55 | Cn1ccnc1SCC(=O)c1cccc(C(F)(F)F)c1 | -27.8
56 | O=C1c2ccccc2C(=O)N1CCN1CCCCC1 | -6.2
57 | COC(=O)CNc1cc(S(=O)(=O)N2CCCCC2)ccc1Oc1cccc(C)c1 | -30.7
58 | F[B-](F)(F)F.OCC[NH+]=c1cc(-c2ccccc2)oc2ccc(Cl)cc12 | -71.3
59 | COc1cc(NC(=O)c2csc(-c3ccncc3)n2)cc(C(=O)Nc2cccc(C(F)(F)F)c2)c1 | -48.7
60 | COc1ccccc1OCC(=O)Nc1cc(S(=O)(=O)N2CCCCC2)ccc1N1CCCCC1 | 2.21
61 | COc1ccc(OCCC(=O)Nc2ccccc2)cc1 | -6.83
62 | COc1ccccc1-c1cc(C(=O)NCc2ccc(Cl)cc2)no1 | 3.64
63 | CCN(CC)CC(=O)c1c[nH]c2ccc(OC)cc12 | -22.9
64 | CN(CC(=O)NCc1ccc2c(c1)OCO2)S(=O)(=O)c1ccc(F)cc1 | -8.53
65 | COc1ccccc1N1CCN(Cc2ccc3c(c2)OCO3)CC1 | -20.1
66 | Cc1sc(NC(=O)c2ccco2)c(C(c2ccncc2)N2CCOCC2)c1C (stereo not drawn) | -37.1
67 | C/C(=N\NC(=O)c1cc(-c2cccnc2)nc2ccccc12)c1ccccc1O | 0.355
68 | CCCCC1CC1C(=O)Nc1ncc2c(n1)CC(C)(C)CC2=O (stereo not drawn) | -57.5
69 | O=C(O)C1C2CCC(C2)C1C(=O)NCc1ccco1 (stereo not drawn) | -8.3

Row | SMILES | hERG current change (%, negative = inhibition) at 10uM [%]
70 | Cn1c(CCN2CCOCC2)nc2cc(NS(=O)(=O)c3ccccc3)ccc21 | -1.84
71 | O=C(NCC1CCN(C(=O)c2ccc([N+](=O)[O-])cc2)CC1)C(=O)Nc1ccccc1 | -36.8
72 | CC(C)c1ccc(OCC(O)CNC(C)c2ccccc2)cc1.Cl (stereo not drawn) | -65.3
73 | Cc1ccc(-c2nnc(N3CCN(C(=O)CN4C(=O)c5ccccc5C4=O)CC3)c3ccccc23)cc1 | 6.37
74 | O=[N+]([O-])c1ccc(NC(=S)N2CCN(c3ccc(F)cc3)CC2)cc1 | 3.73
75 | CCN1CCN(CCCOc2ccc(-c3ccccc3)cc2)CC1 | -71.9
76 | C/C(=N\NC(=O)COc1ccccc1[N+](=O)[O-])c1cccs1 | 10.3
77 | COc1ccc(-c2c[n+]3c(n2-c2ccc(C)cc2)CCCCC3)cc1.[Br-] | -48.2
78 | CCOC(=O)C1CCN(c2nc3ccccc3nc2C(C#N)C(=O)OCCOC)CC1 (stereo not drawn) | -27.4
79 | O=C(CCc1nnc(C2CCCCC2)o1)N1CCN(C2CCCCC2)CC1 | 10.4
80 | C1CN(CCN2CCOCC2)CCN1 | 21
81 | CSc1nnc2c(n1)OC(c1cccn1C)N(C(C)=O)c1ccccc1-2 (stereo not drawn) | -10.1
82 | CCc1cc2c(Nc3ccc(O)cc3)nc(C)nc2s1.Cl | 8.46
83 | Cc1ccc(-n2c(O)c(/C=N/NC(=O)c3ccncc3)c(=O)[nH]c2=O)cc1C | 9.71
84 | Cc1cccc2sc(N(CCCN(C)C)C(=O)CCS(=O)(=O)c3ccccc3)nc12 | -35
85 | COc1ccc(C(=O)CCN2CCc3cc(OC)c(OC)cc3C2)cc1.Cl | -69.1
86 | Cc1ccccc1OC1C(=O)N(CC2CCCO2)C1c1ccc2c(c1)OCO2 (stereo not drawn) | -55.8
87 | COC(=O)CSc1nc2c(c(=O)n(C)c(=O)n2C)n1CCC(C)C | -5.54
88 | CC(C)CNC(=O)c1cc([N+](=O)[O-])ccc1N1CCOCC1 | 4.47
89 | Cc1c(/C=N/NC(=O)c2cc(Br)ccc2O)c(=O)n(C)c(=O)n1C | 3.23
90 | O=C(CCC(=O)N1CCCC(Nc2ccccc2)C1)c1ccc(F)cc1 (stereo not drawn) | -8.8
